Test results taken from PubChem BioAssay (NCI).
This is part of a sample that, as a whole, favours compounds with a hit. Of some 83,000 tested, about 20% had one in any assay.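 Testing used 96-well plates and a 48-hour single-concentration exposure. Example: -40 means 40% of the starting cells died.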 Unmarked numbers belong to inactive results. Activity calls are given as the source filed them. The calls were made as follows: active = growth percent below 10; inactive = the rest.

Test system: SNB-19 CNS
Assay: NCI-60 one-dose screen, 48 h (100 = growth as untreated, 0 = no growth, -100 = all killed)
Details: 10 µM unless noted

SMILES | growth
COc1ccc(-c2c(C#N)cnc(N)c2-c2nc3cc(C)c(C)cc3[nH]2)cc1 | 67.6%
CC(C)(C)NCC(O)COc1c(Br)c(Br)c(Br)c2c1OC(C)(C)C2 (stereo unspecified) | -47.2% (active)
O=C1/C(=C/c2cccc3cnccc23)Cc2cc(F)ccc21 | 102%
COC(OC)C1(c2ccccc2)NC(=O)NC1=O (stereo unspecified) | 106%
c1cncc(-c2nc3ccccc3[nH]2)c1 | 111%

Test system: U251 CNS
Assay: as above
Details: 10 µM unless noted

SMILES | growth
COC(=O)c1oc2c(C(=O)/C=C/c3ccc(OC)cc3)c(OCCN3CCOCC3)ccc2c1C | -81.7% (active)
CN(C)c1ccc(/C=N/n2c(-c3cc(F)c(Cl)cc3Cl)nn(CN3CCOCC3)c2=S)cc1 | 89%
CS(=O)(=O)OCC(COS(C)(=O)=O)C(c1ccccc1)c1ccccc1 | 107%
Nc1ncnc2c1c(C(F)(F)F)cn2[C@@H]1O[C@H](CO)[C@@H](O)[C@H]1O | 3.73% (active)
Cc1nccc2c3ccc(OCc4cn(Cc5ccc(Br)cc5)nn4)cc3n(CCCc3ccccc3)c12 | 82.3%
[2H]c1nc(Nc2ncc(F)c(-c3cc(F)c4nc(C)n(C(C)C)c4c3)n2)c([2H])c([2H])c1CN1CCN(CC)CC1 | 46.1%
COc1cc(/C=C2/Oc3cc4occc4c(OC)c3C2=O)ccc1OCC(=O)Nc1ccncc1 | 108%
COc1ccc2c(c1)OC(N)=C(C#N)C2c1ccc(F)cc1 (stereo unspecified) | 31.3%
CCCCCCCCCCCCCCCCNc1ccccc1 | 86.2%
O=C(Nc1ccc(-n2ccc3c(NC(=O)c4ccccc4)ncnc32)cc1)c1cccc(C(F)(F)F)c1 | 27.3%
COc1ccc(/C(Cl)=N/N=C(\Cl)c2cc(OC)c(OC)c(OC)c2)cc1OC(C)=O | 89.6%
O=C1C(Cl)=C(Nc2ccccc2)C(=O)C(Cl)=C1Nc1ccccc1 | 104%
O=C(Nc1ccc(-n2cc(-c3ccncc3)c(-c3ccc(O)c(Cl)c3)n2)cc1)c1cc(C(F)(F)F)cc(C(F)(F)F)c1 | 43.8%
CCn1c(C)nc([N+](=O)[O-])c1Sc1nc(N)nc2nc[nH]c12 | 55.1%
Cc1cn(C2CC(N=[N+]=[N-])C(COP(=O)(O)OP(=O)(O)OP(=O)(O)O)O2)c(=O)[nH]c1=O (stereo unspecified) | 109%
COc1cc(/C=C\c2cc(/C=C\c3ccc(O)c(OC)c3)n(C(=O)CNc3ccccc3OC)n2)ccc1O | 53.4%

SMILES | growth
COc1ccc(Cl)cc1NC(=O)c1cc2c([nH]1)-c1nc(NC(=O)C(C)C)sc1CC2 | 96.5%
O=C(/C=C/c1ccco1)c1cccc(Nc2nc(Nc3ccccc3)nc(Nc3ccccc3)n2)c1 | 77.1%
O=C(Nc1ccc(-n2ccc3c(NC(=O)c4ccccc4)ncnc32)cc1)Nc1ccc(Cl)c(C(F)(F)F)c1 | -79.6% (active)
CN(C)CCCOc1c(Br)cc(/C=C/C(=O)N(C)CCc2cc(Br)c(OCCCN(C)C)c(Br)c2)cc1Br | 7.24% (active)
C=C(C)[C@@H]1C/C=C(\COC(=O)[C@H](OC(C)=O)C(NC(=O)c2ccccc2)c2ccccc2)CC[C@H]2O[C@]2(C)CC/C=C(\C)CC1 (stereo partly specified) | 71.4% [5 µM]
COc1ccc(Cl)cc1NC(=O)c1cc2c([nH]1)-c1nc(NC(=O)C(C)(C)C)sc1CC2 | 9.52% (active)
CC1CCC(C(C)C)C(NN)C1 (stereo unspecified) | 96.3%
Cl[C@@H]1CCO[C@H](c2cc3ccccc3c3ccccc23)C1 | 90.6%
C[C@]12CC[C@@H]3c4ccc(O)c(N)c4CC[C@H]3[C@@H]1CC[C@@H]2O | 110%
COc1ccc(/C=C/C(=O)c2ccc(-n3cc(CN4CCN(c5cc6c(cc5F)c(=O)c(C(=O)O)cn6C5CC5)CC4)nn3)cc2)cc1OC | 10.6%
COc1ccc(-c2nn(-c3ccc(NC(=O)c4ccc(Cl)c(C(F)(F)F)c4)cc3)cc2-c2ccncc2)cc1Cl | 13.5%
O=C(O)c1cc2ccccc2cc1Nc1ccccc1 | 93.5%
COc1ccc(Cn2cc3c(c2-c2cc(OC)c(OC)c(OC)c2)CCc2c(CO)noc2-3)cc1 | 11.2%
COc1cc(C(=O)N2CCN(C(=O)c3cc(OC)c(OCc4ccccc4)cc3N)CC2)c(N)cc1OCc1ccccc1 | 115%
Nc1ccc(S(=O)(=O)Nc2ccnn2-c2ccccc2)cc1 | 94.4%
